# Test results: ChEMBL document CHEMBL1157539, “Thousands of chemical starting points for antimalarial lead identification” (Nature, 2010)
# Tested on: Plasmodium falciparum
# Test: GSK_TCMDC: Inhibition of Plasmodium falciparum 3D7 in whole red blood cells, using parasite LDH activity as an index of growth. Test compounds present at 2uM
# Format: functional
row,SMILES,Inhibition [%]
1,CCc1cn2c3c(cc(C(=O)N[C@@H](Cc4cc(F)cc(F)c4)[C@H](O)CNC4CCOCC4)cc13)N(C)S(=O)(=O)CC2.O=CO,98
2,CCOc1ccc2[nH]c(C)cc(=NN=Cc3cccc(C)n3)c2c1,99
3,Cc1onc(-c2ccccc2)c1-c1nc(NCCC(c2ccccc2)c2ccccc2)no1,100
4,CCCCC(CC)CN1C(=O)C(c2ccccc2)(c2ccccc2)N=C1N.O=CO (stereo not given),94
5,CCCN(CC1CC1)c1ncc(-c2cccc(CNCc3ccccc3O)c2)cn1,97
6,C=C(NC(=O)C1CCCCC1)C(=O)OC,93
7,Cc1cc(N)c2cc(NC(=O)c3ccc4ccccc4c3)ccc2n1.Cl,100
8,NC1CCN(CCNCc2cccc(-c3ccc(-c4nc5cc(C(F)(F)F)ccc5[nH]4)cc3)c2)C1.O=C(O)C(F)(F)F (stereo not given),98
9,CN1CCC(C(=O)Nc2cccc(-c3cccc(-c4nc5cc(F)ccc5[nH]4)c3)c2)CC1,100
10,CCCN1CCc2c(sc3nc(SCC(=O)Nc4ccc(C)cc4)n(-c4ccc(C)cc4)c(=O)c23)C1,92
11,C=CCc1cc(Br)ccc1OCCCOc1c(N)nc(N)nc1N.Cl,92
12,COc1ccc(NC(=O)N2CCCN(CCCCCNC(=O)/C=C/c3ccc(C(F)(F)F)cc3)CC2)cc1Cl,93
13,CCOc1c(C)cc(C(F)(F)F)cc1CNCCCNc1cc(=O)c2ccccc2[nH]1.Cl,97
14,Cc1cc(Nc2ccc(Oc3ccc(Cl)cc3)cc2)nc(N)n1,100
15,CC(=O)Nc1cccc(C(=O)Nc2cccc(-c3ccc(-c4nc5cc(F)ccc5[nH]4)s3)c2)c1,94
16,C(=N\Nc1nccc2sc(-c3cccnc3)cc12)/c1ccncc1,100
17,Cc1cccc2[nH]c(-c3cc(-c4cccc(Cl)c4)cnc3N)nc12.O=C(O)C(F)(F)F,100
18,CN(C)Cc1ccc(O)c(-c2ccc(C(C)(C)C)cc2)n1.Cl,86
19,O=C(C=Cc1ccc(-c2ccccc2)cc1)N1CCC(CCN2CCC(c3c[nH]c4ccccc34)CC2)CC1,87
20,COc1ccc(OC)c(Cc2cnc3nc(N)nc(N)c3c2C)c1 [PIRITREXIM],92

row,SMILES,Inhibition [%]
1,COc1c(C2CCN(CCCCNC(=O)c3noc(-c4ccc(C#N)cc4)n3)CC2)ccc2c1CCCC2,99
2,O=C(O)C(F)(F)F.O=S(=O)(NCCN1CCCC1)c1ccc(-c2cccc(CNCc3ccc(F)cc3)c2)cc1,100
3,CC1(C)[C@H]2CC[C@@H](CNc3nc(NCC(=O)Nc4ccc5ccccc5c4)nc(N4CCC(N5CCCC5)CC4)n3)[C@@H]1C2,93
4,CN(C)c1cccc2c1nc(-c1ccc3c(c1)CCO3)n2CCNCc1ccccc1.O=C(O)C(F)(F)F,99
5,CC(C)C[C@H]1C(=O)N[C@H](C2Cc3ccccc3C2)C(=O)N1[C@@H](C(=O)Nc1ccccc1OCc1ccccc1)c1ccc(F)cc1F,90
6,Cc1ccnc(-n2c(C)cc(C=C3SC(=Nc4ccccc4)N(Cc4ccco4)C3=O)c2C)c1,99
7,COc1cc(-c2cc(-c3ccc(OCCN(C)C)cc3)[nH]c2-c2ccncc2)ccc1Cl.Cl,100
8,Cc1noc(-c2cccs2)c1C(=O)NCCc1cccc(Cl)c1,97
9,O=C(O)C(F)(F)F.O=C(O)Cc1ccc(-c2c[nH]c3ncc(-c4cccc5ncccc45)cc23)cc1,95
10,CC(C)CCCC(C)NC[C@@H](O)[C@H](Cc1ccccc1)NC(=O)c1cc(N2CCCC2=O)cc(N(c2ccccc2)S(C)(=O)=O)c1 (stereo not given in full),99
11,COc1cc(-n2c(CN3CCCC3)nc3cc(-c4ccc(Cl)cc4)sc3c2=O)ccc1OCCN1CCCC1.O=C(O)C(F)(F)F,94
12,COc1ccc2nccc([C@@H](O)CN3CCC(NCc4cnc5snnc5c4)C(F)C3)c2c1.Cl (stereo not given in full),83
13,Cc1cc(N[C@@H](CC(C)C)C(=O)NC2CCCC2)nc(NCC2CCCCC2)n1.O=C(O)C(F)(F)F,100
14,Fc1ccc2[nH]c(-c3cccc(-c4ccc(CNCc5cnn(-c6ccccc6)n5)cc4)c3)nc2c1.O=C(O)C(F)(F)F,98
15,NC(=O)Nc1ccc2c(Nc3ccc(OCc4ccccc4)cc3)ncnc2c1,84
16,COc1cccc(-c2ccc3ccnc(N)c3c2)c1.O=C(O)C(F)(F)F,100
17,CCCN(CCC)CC(O)COc1ccccc1C(=O)Nc1ccccc1 (stereo not given),92
18,CCN(CCCN1CCCCC1)c1cc(C)nc(Nc2cccc(OC(F)(F)F)c2)n1.O=C(O)C(F)(F)F,100
19,CC1(C)N=C(N)N=C(N)C1c1ccc(Cl)c(Cl)c1.Cl (stereo not given),95
20,CN(C)CCCNc1ncnc2c1[nH]c1ccc(Cl)cc12,99

# Tested on: Plasmodium falciparum
# Test: GSK_TCMDC: Inhibition of Plasmodium falciparum Dd2 in whole red blood cells, using parasite LDH activity as an index of growth. Test compounds present at 2uM
# Format: functional
row,SMILES,Inhibition [%]
1,CCc1cn2c3c(cc(C(=O)N[C@@H](Cc4cc(F)cc(F)c4)[C@H](O)CNC4CCOCC4)cc13)N(C)S(=O)(=O)CC2.O=CO,98
2,CCOc1ccc2[nH]c(C)cc(=NN=Cc3cccc(C)n3)c2c1,73
3,Cc1onc(-c2ccccc2)c1-c1nc(NCCC(c2ccccc2)c2ccccc2)no1,78
4,CCCCC(CC)CN1C(=O)C(c2ccccc2)(c2ccccc2)N=C1N.O=CO (stereo not given),98
5,CCCN(CC1CC1)c1ncc(-c2cccc(CNCc3ccccc3O)c2)cn1,98
6,C=C(NC(=O)C1CCCCC1)C(=O)OC,3
7,Cc1cc(N)c2cc(NC(=O)c3ccc4ccccc4c3)ccc2n1.Cl,99
8,NC1CCN(CCNCc2cccc(-c3ccc(-c4nc5cc(C(F)(F)F)ccc5[nH]4)cc3)c2)C1.O=C(O)C(F)(F)F (stereo not given),75
9,CN1CCC(C(=O)Nc2cccc(-c3cccc(-c4nc5cc(F)ccc5[nH]4)c3)c2)CC1,27
10,CCCN1CCc2c(sc3nc(SCC(=O)Nc4ccc(C)cc4)n(-c4ccc(C)cc4)c(=O)c23)C1,71
11,C=CCc1cc(Br)ccc1OCCCOc1c(N)nc(N)nc1N.Cl,0
12,COc1ccc(NC(=O)N2CCCN(CCCCCNC(=O)/C=C/c3ccc(C(F)(F)F)cc3)CC2)cc1Cl,0
13,CCOc1c(C)cc(C(F)(F)F)cc1CNCCCNc1cc(=O)c2ccccc2[nH]1.Cl,1
14,Cc1cc(Nc2ccc(Oc3ccc(Cl)cc3)cc2)nc(N)n1,71
15,CC(=O)Nc1cccc(C(=O)Nc2cccc(-c3ccc(-c4nc5cc(F)ccc5[nH]4)s3)c2)c1,30
16,C(=N\Nc1nccc2sc(-c3cccnc3)cc12)/c1ccncc1,94
17,Cc1cccc2[nH]c(-c3cc(-c4cccc(Cl)c4)cnc3N)nc12.O=C(O)C(F)(F)F,99
18,CN(C)Cc1ccc(O)c(-c2ccc(C(C)(C)C)cc2)n1.Cl,25
19,O=C(C=Cc1ccc(-c2ccccc2)cc1)N1CCC(CCN2CCC(c3c[nH]c4ccccc34)CC2)CC1,16
20,COc1ccc(OC)c(Cc2cnc3nc(N)nc(N)c3c2C)c1 [PIRITREXIM],97

row,SMILES,Inhibition [%]
1,COc1c(C2CCN(CCCCNC(=O)c3noc(-c4ccc(C#N)cc4)n3)CC2)ccc2c1CCCC2,0
2,O=C(O)C(F)(F)F.O=S(=O)(NCCN1CCCC1)c1ccc(-c2cccc(CNCc3ccc(F)cc3)c2)cc1,41
3,CC1(C)[C@H]2CC[C@@H](CNc3nc(NCC(=O)Nc4ccc5ccccc5c4)nc(N4CCC(N5CCCC5)CC4)n3)[C@@H]1C2,20
4,CN(C)c1cccc2c1nc(-c1ccc3c(c1)CCO3)n2CCNCc1ccccc1.O=C(O)C(F)(F)F,85
5,CC(C)C[C@H]1C(=O)N[C@H](C2Cc3ccccc3C2)C(=O)N1[C@@H](C(=O)Nc1ccccc1OCc1ccccc1)c1ccc(F)cc1F,67
6,Cc1ccnc(-n2c(C)cc(C=C3SC(=Nc4ccccc4)N(Cc4ccco4)C3=O)c2C)c1,98
7,COc1cc(-c2cc(-c3ccc(OCCN(C)C)cc3)[nH]c2-c2ccncc2)ccc1Cl.Cl,100
8,Cc1noc(-c2cccs2)c1C(=O)NCCc1cccc(Cl)c1,95
9,O=C(O)C(F)(F)F.O=C(O)Cc1ccc(-c2c[nH]c3ncc(-c4cccc5ncccc45)cc23)cc1,0
10,CC(C)CCCC(C)NC[C@@H](O)[C@H](Cc1ccccc1)NC(=O)c1cc(N2CCCC2=O)cc(N(c2ccccc2)S(C)(=O)=O)c1 (stereo not given in full),97
11,COc1cc(-n2c(CN3CCCC3)nc3cc(-c4ccc(Cl)cc4)sc3c2=O)ccc1OCCN1CCCC1.O=C(O)C(F)(F)F,90
12,COc1ccc2nccc([C@@H](O)CN3CCC(NCc4cnc5snnc5c4)C(F)C3)c2c1.Cl (stereo not given in full),88
13,Cc1cc(N[C@@H](CC(C)C)C(=O)NC2CCCC2)nc(NCC2CCCCC2)n1.O=C(O)C(F)(F)F,88
14,Fc1ccc2[nH]c(-c3cccc(-c4ccc(CNCc5cnn(-c6ccccc6)n5)cc4)c3)nc2c1.O=C(O)C(F)(F)F,22
15,NC(=O)Nc1ccc2c(Nc3ccc(OCc4ccccc4)cc3)ncnc2c1,20
16,COc1cccc(-c2ccc3ccnc(N)c3c2)c1.O=C(O)C(F)(F)F,93
17,CCCN(CCC)CC(O)COc1ccccc1C(=O)Nc1ccccc1 (stereo not given),95
18,CCN(CCCN1CCCCC1)c1cc(C)nc(Nc2cccc(OC(F)(F)F)c2)n1.O=C(O)C(F)(F)F,99
19,CC1(C)N=C(N)N=C(N)C1c1ccc(Cl)c(Cl)c1.Cl (stereo not given),0
20,CN(C)CCCNc1ncnc2c1[nH]c1ccc(Cl)cc12,3
